Measurements taken from PubChem BioAssay (NCI).
Where “and” joins values, the source holds several entries; their conditions need not be identical. Identical values can stand only once. About 83,000 compounds went through this panel and 20% of them were active in at least one assay; those are over-represented in the sample as a whole.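 Step 1: grow cells in 96-well plates. Step 2: add test compound at a single concentration. Step 3: incubate 48 h. Step 4: record percent growth.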 A number with no mark means an inactive call. Calls of active or inactive are those of the source. How the source made its calls: active means growth percent below 10; inactive means the rest.

Assays:
Experiment in all cases: NCI-60 one-dose screen, 48 h (100 = growth as untreated, 0 = no growth, -100 = all killed)
SK-MEL-2 melanoma = details: 10 µM unless noted
SN12C renal = details: 10 µM unless noted
UO-31 renal = details: 10 µM unless noted
TK-10 renal = test system: TK-10 renal
ACHN renal = details: 10 µM unless noted
CAKI-1 renal = details: 10 µM unless noted
A498 renal = details: 10 µM unless noted
HL-60(TB) leukemia = details: 10 µM unless noted
MOLT-4 leukemia = details: 10 µM unless noted
RPMI-8226 leukemia = details: 10 µM unless noted

Row | SMILES | growth (SK-MEL-2 melanoma) | growth (SN12C renal) | growth (UO-31 renal) | growth (TK-10 renal; 10 µM) | growth (ACHN renal) | growth (CAKI-1 renal) | growth (A498 renal) | growth (HL-60(TB) leukemia) | growth (MOLT-4 leukemia) | growth (RPMI-8226 leukemia) | growth (TK-10 renal; 100 µM)
1 | CC[C@@]1(O)C[C@H](OC2CC(N(C)C)C(OC3CC(O)C(OC4CCC(=O)C(C)O4)C(C)O3)C(C)O2)c2c(cc3c(c2O)C(=O)c2c(O)ccc(O)c2C3=O)[C@H]1C(=O)OC (stereo not given in full) | -40.2% (active) | 24.3% | -57.2% (active) | 6.04% (active) | -86.9% (active) | -53.5% (active) | -78.6% (active) | -9.74% (active) | 7.32% (active) | -33.9% (active) | –
2 | CCC(=O)OC1CCn2c1nc1c2C(=O)C(C)=C(N2CC2)C1=O (stereo not given) | -43.9% (active) | -43.9% (active) | -9.18% (active) | -5.86% (active) | -25.3% (active) | -8.28% (active) | -77.6% (active) | 10.4% | 70.5% | 2.94% (active) | –
3 | O=C1c2ccccc2C(=O)C(Cl)C1Cl (stereo not given) | 111% | 71.4% | -98.5% (active) | -97.4% (active) | -100% (active) | 64.5% | 133% | -24.2% (active) | -8.44% (active) | 31.1% | –
4 | CC1=C(CO)C2=C(C)C3(CC3)[C@@](C)(O)C(=O)C2=C1 | -46.8% (active) | 20.5% | -40.5% (active) | -23.3% (active) | -16.4% (active) | -17% (active) | -66.5% (active) | -32.9% (active) | 16% | 80.2% | –
5 | C[C@]12CC[C@H](O)CC1=CC[C@@H]1[C@@H]2CC[C@]2(C)C(=O)CC[C@@H]12 | 95.3% | 106% | 80.6% | 96.2% | 108% | 87.3% | 92% | 85% | 89% | 80.4% | –
6 | Oc1cccc2cccnc12 | 99% and 102% and 101% | 89.6% and 103% and 99.6% | 74.2% and 94.4% and 80.2% | 113% and 98.5% and 104% | 83.5% and 117% and 96% | 103% and 100% and 107% | 137% and 99.4% and 83.7% | 98.8% and 114% and 78.2% | 60.2% and 110% and 97.8% | 84% and 97.1% | –
7 | CC1CCC2(NC1)OC1CC3C4CCC5CC(OC6OC(CO)C(OC7OC(CO)C(O)C(OC8OCC(O)C(O)C8O)C7OC7OC(CO)C(O)C(O)C7O)C(O)C6O)CCC5(C)C4CCC3(C)C1C2C (stereo not given) | – | – | – | – | – | – | – | – | – | – | -97.4% (active) and -87.3% (active)
8 | CC[n+]1c(-c2ccccc2)c2cc(N)ccc2c2ccc(N)cc21 | -60.1% (active) | -16.5% (active) | 63.5% | 42% | 54.4% | 81% | 60.4% | 23.7% | 23.7% | 7.63% (active) | –
9 | COC1CC(CC2CCC(C)C(C(C)C(=O)O)O2)OC2(OC(C)(C3CCC(C)(C4OC(C5OC(O)(CO)C(C)CC5C)CC4C)O3)CC2C)C1C (stereo not given) | -61.3% (active) | 17.1% | 13.3% | 4.27% (active) | 16.2% | 8.78% (active) | -68.8% (active) | -56% (active) | -36.2% (active) | -45% (active) | –
10 | CC1=C2C(=O)[C@H]3[C@@H](CC=C4C[C@@H](O)CC[C@@]43C)[C@@H]2CC[C@]12O[C@@H]1C[C@H](C)CN[C@H]1[C@H]2C | 2.09% (active) | 102% | 72.6% | 108% | 108% | 103% | 103% | 115% | 96.9% | 92% | –
11 | CCOC(=O)C(NC(=O)C(Cc1ccc(N(CCCl)CCCl)cc1)NC(C)=O)C(C)C (stereo not given) | 92.7% | 76.2% | 82.5% | 95.5% | 42.7% | 40.8% | 107% | 44.9% | 56.6% | 85.1% | –
12 | CCC1(O)CC(OC2CC(N(C)C)C(OC3CC4OC5CC(=O)C(C)OC5OC4C(C)O3)C(C)O2)c2c(cc3c(c2O)C(=O)c2c(O)ccc(O)c2C3=O)C1C(=O)OC (stereo not given) | -54.8% (active) | 13.4% | -39.6% (active) | -28.7% (active) | -17.6% (active) | -15.4% (active) | -71.4% (active) | -41.6% (active) | -9.49% (active) | -53% (active) | –
13 | C[C@H]1CCC/C=C/[C@@H]2C[C@H](O)C[C@H]2[C@H](O)/C=C/C(=O)O1 | -21.5% (active) | 19.8% | -22.9% (active) | -31.1% (active) | 1.27% (active) | -2.67% (active) | -37.1% (active) | -22.5% (active) | -7.93% (active) | -17.9% (active) | –
14 | Cc1ccc(C(=O)OC(C(=O)O)C(OC(=O)c2ccc(C)cc2)C(=O)O)cc1 (stereo not given) (tested in a mixture with another compound) | 77.1% | 38.5% | – | 93.2% | 66% | 50.7% | 77.7% | 23.5% | 35.9% | -3.01% (active) | –
15 | COc1ccc(OC)c(/C=C/[N+](=O)[O-])c1 | 1.51% (active) | 15.9% | -81.9% (active) | -31.9% (active) | -67.9% (active) | -3.49% (active) | 18.5% | 1.04% (active) | -4.18% (active) | -28.9% (active) | –
16 | CC[C@](O)(C(=O)O)c1cc2n(c(=O)c1CO)Cc1cc3ccccc3nc1-2 | -20.9% (active) | 17% | -61% (active) | 6.69% (active) | -57.1% (active) | -28.8% (active) | -76.5% (active) | -44.6% (active) | -38.3% (active) | -36% (active) | –
